Several values for one entry are separate records, joined by “and”; a condition that tells them apart may be missing. Identical values can stand only once. Records with an inconclusive call do not appear. Where a call stands in place of a potency, no number is given. Activity calls are given as the source filed them. Calls follow the shape of the dose curve; as a rule, active = well fitted cell-killing curve with a large enough effect in the repeat runs; inconclusive = weak or mixed curves, or effect the other way; inactive = flat fitted curve, though single readings scatter.
Potency is read from the fitted curve at half-maximal effect.

This assay is described as follows: qHTS RealTime-Glo MT Cell Viability Assay in HepG2 cells - 40 hour (AID 1224870). Also: nearly all actives have a fitted effect of over 50% in size. As to conditions: RealTime-Glo luminescence; series mostly up to 76.8 µM. An excerpt:
National Center for Advancing Translational Sciences [NCATS]
NIH Chemical Genomics Center [NCGC]
U.S. Environmental Protection Agency [EPA]
National Institutes of Environmental Health Sciences [NIEHS]
National Toxicology Program [NTP]
U.S. Food and Drug Administration [FDA]
Measure of cell viability is critical in the cell-base assay. Analysis of cell viability is necessary for the characterization of cell responses to cytotoxic drugs and environmental stress. A RealTime-Glo MT Cell Viability Assay to monitor cell viability in real time of continues cell culture during 40 hours of compound treatment was used to screen Tox21 10K library compounds in HepG2 cells. The RealTime-Glo MT Cell Viability Assay is a nonlytic, homogeneous, bioluminescent method to measure cell viability in real time using a simple, plate-based method. The assay involves adding NanoLuc luciferase and a cell-permeant prosubstrate to cells in culture. Viable cells reduce the proprietary prosubstrate to generate a substrate for NanoLuc luciferase. This substrate diffuses from cells into the surrounding culture medium, where it is rapidly used by the NanoLuc Enzyme to produce a luminescent signal. The signal correlates with the number of viable cells, making the assay well suited for cytotoxicity studies.
Tox21 Assay Protocol Summary:
The mixture of HepG2 cell suspension and reagents were dispensed at 600cells/6 ul/well in 1536-well tissue culture treated black solid bottom plates using a Multidrop dispenser. After the assay plates were incubated at a 37 C/5% CO2 incubator for 5 hours, 23 nL of compounds dissolved in DMSO, positive and negative controls was transferred to the assay plate by a pintool work station. The plates were incubated at 37 C for 40 hours. The luminescence intensity were measured at 0h, 8h, 16h, 24h, 32h and 40h time points using ViewLux plate reader during compound treatment.
Turning to `CCOS(=O)(=O)OCC`, the Potency result was “inactive”.
The value for `Clc1ccccc1-c1nnc(-c2ccccc2Cl)nn1` was “inactive”; that for `CCC1(c2ccc(N)cc2)CCC(=O)NC1=O` (stereo not given) was “inactive”.
The value for `O=C1Nc2ccc(Cl)cc2C(c2ccccc2)=NC1O` (stereo not given) was “inactive”.
The value for `Brc1ccc(Br)cc1` was “inactive”; that for `COP(=O)(NC(C)=O)SC` (stereo not given) was “inactive”.
In the case of `O=[N+]([O-])c1ccc(Nc2ccccc2)cc1`, the Potency result was “inactive”.
In the case of `Cc1cc(Cl)ccc1N=CN(C)C` it was “inactive”; in that of `CNC(=S)S`, “inactive”; in that of `O=C(O)CF`, “inactive”.
In the case of `Nc1ccc2ccccc2c1`, the Potency entry is “inactive”.
In the case of `CCC(=O)Nc1ccc(Cl)c(Cl)c1` it was “inactive”.
The value for `Clc1cccc(C(Cl)(Cl)Cl)n1` was “inactive”.
Consider `Cc1ccc(N=CN(C)C=Nc2ccc(C)cc2C)c(C)c1`, for which the Potency entry was “inactive”.
Take `N#CCCCCC#N`: the Potency entry was “inactive”.
In the case of `CCCCCCCC[N+](C)(CCCCCCCC)CCCCCCCC` it was 9.75 µM (active) and 15.5 µM (active) and 8.71 µM (active); in that of `COP(=S)(OC)SCn1nnc2ccccc2c1=O`, “inactive”; in that of `CCCCCCCCCc1ccc(O)cc1`, “inactive”.
The value for `CSc1nc(NC(C)C)nc(NC(C)C)n1` was “inactive”; that for `O=[N+]([O-])/N=C1\NCCN1Cc1ccc(Cl)nc1` was “inactive”.
In the case of `CNC(=O)CSP(=S)(OC)OC` it was “inactive”.
With `O=C1C(Cl)=C(Cl)C(=O)c2ccccc21`, the Potency was 34.8 µM (active) and 17.4 µM (active).
The value for `Cc1ccc([N+](=O)[O-])cc1` was “inactive”; that for `c1ccc2c(c1)Nc1ccccc1S2` was “inactive”.
For `COc1ccc(C=O)cc1OC`, the Potency result was “inactive”.
In the case of `CN(C)c1nc(=O)n(C2CCCCC2)c(=O)n1C` it was “inactive”.
In the case of `OCCOCCO` it was “inactive”; in that of `CC(C)COC(=O)c1ccccc1C(=O)OCC(C)C`, “inactive”; in that of `CC(C)=CC1C(C(=O)OCc2cccc(Oc3ccccc3)c2)C1(C)C` (stereo not given), “inactive”.
The value for `CC(C)(C#N)N=NC(C)(C)C#N` was “inactive”.
As to `COc1ccc(O)c(C(C)(C)C)c1`, the Potency result was “inactive”.
The value for `O=S(=O)(O)C(F)(F)C(F)(F)C(F)(F)C(F)(F)C(F)(F)C(F)(F)C(F)(F)C(F)(F)F` was “inactive”.
In the case of `CC1=C(C(=O)Nc2ccccc2)SCCO1` it was “inactive”.
In the case of `Oc1ccc(Cl)cc1Cl` it was “inactive”; in that of `CCN(CC)C(=O)C(C)Oc1cccc2ccccc12` (stereo not given), “inactive”; in that of `CCCCOCC1CO1` (stereo not given), “inactive”.
As for `N#Cc1c(Cl)c(Cl)c(Cl)c(C#N)c1Cl`, the Potency was 19.1 µM (active) and 3.47 µM (active).
The value for `CC(C)(c1ccc(OCC2CO2)cc1)c1ccc(OCC2CO2)cc1` (stereo not given) was “inactive”.
Turning to `CC(O)CN(CC(C)O)CC(C)O` (stereo not given), the Potency result is “inactive”.
In the case of `COP(=S)(OC)Oc1ccc(S(=O)(=O)N(C)C)cc1` it was “inactive”.

These data come from PubChem BioAssay (Tox21).
